Shown are actives, neighbours in structure and some others; about 8% of the full set was active somewhere.
HT1080 IDH1KD tx: kills HT-1080 cells with IDH1 knockdown. HT-1080 IDH1 knockdown viability, ATP luminescence, 48 h. Potency, µM (doses to about 46.1 µM), inactives show at the highest dose activity, negative = toxicity, hits mostly cytotoxic. hit rate 2% among 360,000. AID 686971;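 also: 0% = DMSO wells and -100% = cell-free medium wells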
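Using the IDH1-knockdown HT-1080 line run in the same batch and compound series as the NT line, viability after 48 h at 37 °C was determined by CellTiter-Glo luminescence and expressed as % activity.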
SW480 rereplic: induces DNA re-replication in SW480 colon adenocarcinoma cells | AID 624297 | SW480 DNA re-replication, Hoechst DNA content imaging, 48 h | Potency, µM (top dose mostly 46.1 µM), for the others: top-dose re-replication activation, most hits filed as activators | hit rate 1.8% among 340,000; also: % of control where 0% means no effect; nearly all actives have a fitted effect of over 55% in size
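Cells (250 per well) received 23 nL compound or DMSO by pin tool and were kept 48 hr at 37 C, 5% CO2. Nuclei were then stained with Hoechst for 40 min and scanned for DNA content.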
KB-V1 cytotox: kills drug-selected multidrug resistant KB-V1 cells. hit rate 3.4% among 400,000. KB-V1 MDR cells viability, CellTiter-Glo, 72 h. AID 1347076. Potency, µM (doses to about 46.1 µM), usual class: cytotoxic; also: % is scaled to controls: 0 for no effect and ±100 for the full control effect; nearly all actives have a fitted effect of over 60% in size
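Cytotoxicity via CellTiter-Glo luminescence after 72 h compound exposure at 37 degrees C. Cells: drug-selected KB-V1 line, DMEM phenol-red free plus 10% FBS. Compounds tested at multiple concentrations; normalized data fitted to concentration-effect curves.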
MCF10A rereplic: DNA re-replication induction in MCF 10a cells. MCF 10A DNA re-replication, Hoechst nuclear intensity, 48 h. Potency, µM (series often up to 46.1 µM), inactives show at the top dose activity, positive = re-replication, usual class: activators. hit rate 2.9% among 350,000; also: % of control where 0% means no effect; nearly all actives have a fitted effect of over 50% in size
KB-3-1 cytotox: KB-3-1 parental cell cytotoxicity | hit rate 1.4% among 400,000 | KB-3-1 viability, CellTiter-Glo ATP luminescence, 72 h | Potency, µM (doses to about 46.1 µM), hits mostly cytotoxic; also: % is scaled to controls: 0 for no effect and ±100 for the full control effect; nearly all actives have a fitted effect of over 60% in size
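Luminescent ATP read-out (CellTiter-Glo) measures survival of drug-naive KB-3-1 cells after 72 h compound exposure at 37 °C. Titration series was screened from lowest to highest concentration, with DMSO vehicle plates as background controls.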
HT1080NT lethal: kills 2HG-producing HT-1080-NT fibrosarcoma cells. HT-1080-NT fibrosarcoma viability, CellTiter-Glo ATP luminescence, 48 h. Potency, µM (top dose mostly 46.1 µM), for the others: at the top dose activity, negative = less viability, hits mostly cytotoxic. hit rate 1.6% among 360,000. AID 686970;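 also: NT is the 2HG producing partner of a matched IDH1 knockdown line; 0% = DMSO-treated cells and -100% = media-only wells without cells; nearly all actives have a fitted effect of over 55% in size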
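Read-out is CellTiter-Glo luminescence after 10 minutes at room temperature, following 48 hours' compound treatment of HT-1080-NT cells (750 cells/well, RPMI, 5% FBS, 37 degrees C).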
Active calls of the source: *; i = inactive; ? = inconclusive; / = not tested or not shown; ! = not confirmed by another sample. Calls follow the shape of the dose curve; as a rule, active = well fitted curve in the direction sought with a large enough effect; inconclusive = small, poorly fitted or top-dose-only effect, or another doubt; inactive = no such curve, though single readings can be large; an effect the other way counts as inactive or inconclusive. Potency is read from the fitted curve at half-maximal effect.

SMILES | HT1080 IDH1KD tx | SW480 rereplic | KB-V1 cytotox | MCF10A rereplic | KB-3-1 cytotox | HT1080NT lethal
Cc1ccc2c(c1)-c1c(cnn1CC(=O)N1CCN(c3cc(C)ccc3C)CC1)CO2 | / | / | ? | / | i | /
Cc1cccc(N(CC(=O)Nc2ccccc2F)S(C)(=O)=O)c1 | -1% | -1% | 23µM* | 17% | i | 8%
CC(NNC(=O)c1ccccc1)c1ccccc1 (stereo not given) | / | 0% | / | -3% | / | /
COc1ccc(CC(=O)NCCS(=O)(=O)N2CCN(c3ccc(F)cc3)CC2)cc1OC | 1% | -3% | i | -2% | i | 1%
Nc1ncnc2c1ncn2C1OC(COP(=O)(O)O)C(O)C1O (stereo not given) | ? | -1% | i | 7% | i | 7.3µM*
Cc1cccc(N2CCN(C(=O)CN3C(=O)COc4ccc(S(=O)(=O)N5CCCC5)cc43)CC2)c1C | / | / | i | / | i | /
CC1CCCN(c2nc3c(c(=O)n(C)c(=O)n3C)n2CCSc2nc3ccccc3o2)C1 (stereo not given) | 0% | -17% | 2.6µM* | 3% | i | -1%
CCc1ccc(NC(=O)c2cc3c([nH]c2=O)CC(C)(C)CC3=O)cc1 | / | / | i | / | i | /
CCCCNC(=O)c1cccc(-n2c(C)nc3cccnc32)c1 | / | / | i | / | i | /
CCCCCCCC[n+]1cccc(C(=O)N(CC)CC)c1 | -5% | ? | i | 15% | i | 5%
CC(NC(=O)CSc1ccc(S(=O)(=O)N2CCOCC2)cn1)c1ccc(Cl)cc1Cl (stereo not given) | -7% | -15% | i | 1% | i | -9%
C/C(=N\NC(=O)c1cc(Cl)ccc1O)c1ccc(Br)s1 | ? | / | 21µM* | ? | ? | -5%
COc1ccc(C2C3=C(COC3=O)Oc3cc4c(cc32)OCO4)cc1OC (stereo not given) | ? | 5.8µM* | ? | 2.3µM* | 0.92µM*! | 5.8µM*
CCCOc1c(Br)cc(C2C3=C(CCCC3=O)N(C)C3=C2C(=O)CCC3)cc1OC | -3% | ? | ? | -2% | i | -2%
CCCc1nc2ccc(NC(C)=O)cc2c(=O)n1Cc1ccccc1Cl | -6% | -42% | i | -1% | i | -6%
CCNC(=O)/C(=C/c1cccc([N+](=O)[O-])c1)NC(=O)c1ccc(C)cc1 | 1% | -192% | i | 11% | i | -1%
NC1=NC(=O)/C(=C\c2ccc(-c3ccc(Cl)cc3)o2)S1 | -27% | ? | ? | 7.3µM* | i | -26%
CCN(CC)CCNC(=O)C(Cl)=C1C(Cl)=C(Cl)C(Cl)=C1Cl | ? | 12µM* | ? | 10µM* | ? | -24%
CCOC(=O)N1CCN(c2nc(-c3ccccc3)c3cc(C)ccc3n2)CC1 | 2% | ? | i | 4.1µM* | i | 4%
COc1cc(/C=N/NC(=O)CC23CC4CC(CC(C4)C2)C3)cc(Br)c1OCC(=O)N(C)C | ? | 7% | i | 18µM* | i | ?
C=CCN(C(=O)CSC1=NC(=O)CN1C(C)=O)c1nc(C)c(-c2ccccc2)s1 | ? | -110% | i | 12µM* | i | ?
COc1cccc(Cn2c3ccc(NC(=O)CCc4ccc(F)cc4)cc3c(=O)n2C)c1 | 4.1µM* | / | ? | / | 4.1µM* | ?
O=C(COc1ccccc1C(=O)Nc1ccccc1)Nc1ccccc1Cl | -1% | / | / | / | / | -20%
CCCc1cc(C(=O)Nc2cccc(Cl)c2C)no1 | 2% | 6% | i | -10% | i | -4%
O=C(CCCn1c(=O)c2sccc2n(CC(=O)OCc2ccccc2)c1=O)NCc1ccco1 | 17% | 0% | i | 18% | i | -1%
SMILES | HT1080 IDH1KD tx | SW480 rereplic | KB-V1 cytotox | MCF10A rereplic | KB-3-1 cytotox | HT1080NT lethal
CCCCCC(=O)N(c1ccc(OCC)cc1)S(=O)(=O)c1ccc2c(c1)n(C)c(=O)n2C | / | / | i | / | i | /
N#CCC(=O)Nc1ccc(C(=O)OCC(=O)NCCCc2ccccc2)cc1 | 15% | -7% | i | -11% | i | 3%
O=C(O)c1sc2cccc(Cl)c2c1Cl | -1% | -1% | i | ? | i | -4%
COc1ccc(CNCCC(c2ccc(F)cc2)c2ccc(OC(C)C)cc2)cc1OC (stereo not given) | ? | ? | ? | ? | ? | 23µM*
O=C(c1ccc2c(c1)N(Cc1ccc(Cl)cc1)C(=O)c1ccccc1S2=O)N1CCN(c2ccccc2F)CC1 (stereo not given) | / | / | i | / | i | /
COc1cccc(-c2nnc(NC(=O)c3ccc(S(=O)(=O)N4CC(C)OC(C)C4)cc3)o2)c1 (stereo not given) | 9.2µM* | ? | ? | ? | ? | ?
C=C(C)COc1ccc(-c2[nH]ncc2-c2ccc(Br)cc2)c(O)c1 | 23µM* | 21µM* | 12µM* | 9.2µM* | 5.8µM* | 15µM*
CCNc1nc(N)c(C(=O)c2ccc(Cl)s2)s1 | -13% | ? | ? | 0.92µM* | ? | -11%
CCOc1ccc2c(c1)c(=O)c(S(=O)(=O)c1ccc(CC)cc1)cn2Cc1cccc(Cl)c1 | / | / | i | / | i | /
Oc1nc(Nc2ccc(F)cc2)sc1/C=C1\C=Nc2ccccc21 | ? | ? | i | 21µM* | i | -23%
COC(=O)c1cccc(Nc2c3c(nc4ccccc24)CCC3)c1 | 16µM* | ? | 18µM* | ? | 21µM* | 21µM*
C=CC[C@@H](CC(=O)N[C@H](CO)Cc1ccccc1)C(=O)N[C@H](COC(=O)[C@@H](CC=C)Cc1ccc(F)cc1)C(C)(C)C | -22% | ? | i | ? | 21µM* | ?
CCOC(=O)C1=C(C)NC(=O)NC1c1cn(-c2ccccc2)nc1-c1cccs1 (stereo not given) | ? | 0% | 21µM* | ? | i | ?
CCOc1ccc(NC(=O)c2oc3ccccc3c2NC(=O)C(C)(C)C)cc1 | / | / | i | / | i | /
Cc1cccc(NC(c2ccccc2C)c2ccc3ccc(C)nc3c2O)n1 (stereo not given) | / | / | i | / | i | /
S=C(NCc1ccncc1)Nc1cccc(Cl)c1 | -2% | -5% | ? | -1% | i | 1%
CCOc1ccc(-c2cc(C(=O)NCCCOC)c3c(-c4ccc(CC)cc4)[nH]nc3n2)cc1 | / | / | i | / | i | /
CCCC(=O)NC(c1ccc(OC)c(OC)c1)c1cc(Cl)c2cccnc2c1O (stereo not given) | ? | 1.8µM* | 23µM*! | 8.2µM* | ? | ?
Cc1ccc(N/C(N)=N/c2nc(CSc3nnc(C)s3)cc(=O)[nH]2)c(C)c1 | 4.1µM* | ? | ? | 5.8µM* | 2.3µM* | 2.6µM*
CCCn1c(=O)c(C(=O)NNC(=O)c2ccc(Cl)cc2Cl)c(O)c2ccccc21 | 0% | -1% | i | 0% | i | -6%
Cc1ccc(C2Nc3ccc4ccccc4c3C3=C2C(=O)CC(C)(C)C3)o1 (stereo not given) | ? | ? | 10µM* | ? | i | -18%
